# Data reported in PubChem BioAssay AID1688 (National Center for Advancing Translational Sciences (NCATS), 2009).
# Screen size: about 220,000 compounds; about 2,400 (1.1%) were called active. Inconclusive results (about 7%) are left out. Shown is part of a subset that was picked to be rich in actives. Values without a mark were called inactive. Calls come from the whole dose curve; as a rule, active = well fitted inhibition curve with a large enough effect; inconclusive = small, poorly fitted or top-dose-only effect, or effect the other way; inactive = no such curve, though single readings can be large or run the other way.
# Assay: qHTS Multiplex Assay to Identify Dual Action Probes in a Cell Model of Huntington: Aggregate Formation (GFP); note: nearly all actives have a fitted effect of over 60% in size
# Conditions: PC12 HttQ103-GFP aggregates, Acumen cytometry, 40 h; series mostly up to 9.22 µM; activity change, negative = inhibition: at the top concentration
# In short: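 PC12/HTTQ103-GFP, ecdysone-inducible; teb 100 nM; cpd qHTS titration; GFP aggregates read on laser cytometer, Ex 488/Em 500-530 nm.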
# % is set by controls: 0 for no effect and ±100 for the full control effect; potency is the fitted concentration of half-maximal effect.
SMILES,"activity change, negative = inhibition",Potency
O=C(c1ccc(=O)oc1)N1CCC(C(O)(c2ccccc2)c2ccccc2)CC1,-8.46%,
Cc1ccc(Cn2c(SCC(=O)N/N=C/c3ccccc3OCC(=O)O)nc3ccccc32)cc1,17.6%,
COC(=O)c1sc2ncccc2c1OCc1ccc(Cl)cc1Cl,-3.42% [at 46.1 µM],
Cn1c(=O)c2c(nc(OCc3cccnc3)n2Cc2ccccc2)n(C)c1=O,,12.6 µM (active)
COc1ccc2[nH]c(=S)cc(C)c2c1,19.9%,
O=C(CSc1nc(-c2ccco2)cc(C(F)(F)F)n1)NCc1cccs1,,15.8 µM (active)
O=C(c1c(Cl)cccc1Cl)N1CCN(c2cccc3[nH]ccc23)CC1,-14%,
Cc1ccc(-c2ncc(Cl)cc2-c2ccc(S(C)(=O)=O)cc2)cn1,1.61% [at 46.1 µM],
CCOC(=O)c1c(NC(=O)c2ccc(N3CCOCC3)c([N+](=O)[O-])c2)sc(C)c1C,-1.54% [at 46.1 µM],
CCN(CC(=O)Nc1ccc(S(=O)(=O)N2CCCC2)cc1)CC(=O)Nc1cccc(OC)c1,-1.97%,
O=C(Nc1cccc(Cl)c1)Nc1ccccc1NS(=O)(=O)c1cccs1,,11.2 µM (active)
CC(NC(=S)NNS(=O)(=O)c1ccc(C(C)(C)C)cc1)c1ccccc1 (configuration not stated),-16.9%,
CSc1nc(C)cc(SC(C(C)=O)C(=O)Nc2ccccc2)n1 (configuration not stated),-11.8% [at 46.1 µM],
COc1cccc(NC(=O)c2ccc(S(=O)(=O)N(C)C)cc2)c1,11% [at 46.1 µM],
COC(=O)C1=C(C)N(C)C(=S)NC1c1cc(OC)ccc1OC (configuration not stated),-3.02% [at 46.1 µM],
N#C/C(=C/c1ccc(-c2ccccc2[N+](=O)[O-])o1)C(=O)NCCN1CCCCC1,-12.2%,
CCn1c(CN2C(=O)CSc3ccccc32)n[nH]c1=S,-2.01%,
C#CCNc1ccc(C(=O)OCC)cc1,-0.897%,
CCn1c2ccccc2c2cc(NC(=O)CNC)ccc21,-17.5%,

SMILES,"activity change, negative = inhibition",Potency
CCOC(=O)CSc1nc(C)c(Oc2ccc(Cl)cc2Cl)c(=O)[nH]1,-4.52%,
O=C(C1=C(O)C(=O)N(CCOCCO)C1c1ccccn1)c1cccs1 (configuration not stated),-9.5%,
COc1ccc(NC(=O)C(C)SCc2ccccc2)cc1 (configuration not stated),9.72%,
CCCc1nc2oc3c(=O)[nH]cnc3c2c2c1COC(C)(C)C2,9.46%,
Brc1ccc(C2=CC(c3ccco3)n3ncnc3N2)cc1 (configuration not stated),-24.3% [at 46.1 µM],
COc1ccc(SCCN2CCN(CC(C)C)CCC2=O)cc1,-1.2%,
CCCCN(CCCC)CC(O)Cn1c2ccccc2c(=O)c2ccccc21 (configuration not stated),-13.4%,
CCOC(=O)N1CCN(C(=O)c2cc3c(-c4ccc(Cl)cc4)nn(C)c3s2)CC1,5.53% [at 46.1 µM],
COC(=O)/C=C(\Oc1ccccc1)C1(O)CCCCC1,13.9%,
CN(C)/C=C/c1c(C#N)c(=O)ncn1Cc1ccccc1,13.8% [at 46.1 µM],
CC(C)(C)c1nnc(NC(=O)C2c3ccccc3Oc3ccccc32)s1,-14.3%,
O=C(O)c1cccnc1Sc1ncnc2sc3c(c12)CCC3,-1.62%,
CCOC(=O)c1cc(NC(=O)c2cccnc2)cc(C(=O)OCC)c1,2.09% [at 46.1 µM],
Cc1ccc(NC(=O)c2ccc(S(=O)(=O)NCC3CCCO3)cc2)cc1C (configuration not stated),0.556%,
Brc1ccc2ncnc(NCc3cccnc3)c2c1,,1.78 µM (active)
O=c1c2c(ncn1Cc1ccccc1)nc1n2CCC1,-20.5% [at 46.1 µM],
FC(F)(F)c1cccc(NC(=S)Nc2cccc(Cl)c2)c1,-6.26% [at 46.1 µM],
O=C(Nc1cccc(-c2nc3ccccc3[nH]2)c1)c1ccc(C(=O)Nc2cccc(-c3nc4ccccc4[nH]3)c2)cc1,29%,
Cc1cc(-c2ccc(/C=N/n3cnnc3)o2)c([N+](=O)[O-])cc1C,3.65% [at 46.1 µM],

SMILES,"activity change, negative = inhibition",Potency
COCCn1c(C)cc(C(=O)CSc2nc3ccccc3c(=O)n2C(C)COC)c1C (configuration not stated),-9.69% [at 46.1 µM],
CN(C)c1ccc(/C=N/N(Cc2ccccc2)c2ccccc2)cc1,0.998% [at 46.1 µM],
COc1ccccc1Oc1ccc(S(=O)(=O)Nc2cccnc2)cc1,,11.2 µM (active)
CN(c1ccccc1)S(=O)(=O)c1cc(C(=O)OCC(=O)N2CCN(C(=O)c3ccco3)CC2)ccc1Cl,2.29% [at 46.1 µM],
CC1CCN(c2c(NCc3ccc(C(=O)NCc4ccccc4)cc3)c(=O)c2=O)CC1,3.19%,
CCOC(=O)c1cnc(COc2ccccc2Cl)[nH]c1=O,2.2%,
O=c1c([N+](=O)[O-])cccn1Cc1ccc(F)cc1Cl,,10 µM (active)
Cc1cc(CO)nn1-c1ccc([N+](=O)[O-])cc1,9.64%,
CCOC(=O)c1c(C)[nH]c2c1-c1ccccc1C(=O)C2=O,,5.01 µM (active)
Cc1noc(C)c1C(=O)OCC(=O)/C=C1\N(C)c2ccccc2C1(C)C,-17% [at 46.1 µM],
Cc1cccc(NC(=O)CSc2nnc(CCNC(=O)OC(C)(C)C)o2)c1C,-7.25%,
COC(=O)c1ccccc1NC(=O)c1ccccc1NS(C)(=O)=O,3.87% [at 46.1 µM],
COC(=O)C1=C(C)Nc2ncnn2C1c1cccnc1 (configuration not stated),-8.05% [at 46.1 µM],
CC(C)/C=N/NC(=O)c1cc(Br)ccc1O,,8.91 µM (active)
CCc1ccc(N(CC)c2ncnc3nc[nH]c23)cc1,,10 µM (active)
O=C(O)CCCCCNc1ncnc2ccc(Br)cc12,-18.6%,
CC(C)(C)NC(=O)/C(=C/c1cccnc1)NC(=O)c1ccco1,22.8%,
COc1cc(NC(=O)c2ccccc2NS(=O)(=O)c2ccc(Cl)s2)cc(OC)c1,,3.98 µM (active)
OCC(CO)(CO)NCc1ccc(-c2ccccc2)cc1,,11.2 µM (active)
